According to PubChem BioAssay (NCI):
Compounds without any hit were thinned out: in the full panel of roughly 83,000, 20% have a hit.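 A percent growth of 40 corresponds to 60% growth inhibition; 0 means no net growth; -100 means all cells died. Active threshold: below 10.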 Active and inactive are the calls of the source.

Legend:
Assay in all cases: NCI-60 one-dose screen, 48 h (100 = growth as untreated, 0 = no growth, -100 = all killed)
Conditions in all cases: 10 µM unless noted
SR leukemia = system: SR leukemia
RPMI-8226 leukemia = system: RPMI-8226 leukemia
OVCAR-8 ovarian = system: OVCAR-8 ovarian
OVCAR-5 ovarian = system: OVCAR-5 ovarian
OVCAR-4 ovarian = system: OVCAR-4 ovarian
SK-OV-3 ovarian = system: SK-OV-3 ovarian
IGROV1 ovarian = system: IGROV1 ovarian
OVCAR-3 ovarian = system: OVCAR-3 ovarian
HS 578T breast = system: HS 578T breast
NCI/ADR-RES ovarian = system: NCI/ADR-RES ovarian

Measured: growth

COC(=O)C1=Nc2ccc(F)cc2/C1=C\c1sc(Nc2ccc(O)cc2)nc1O
inactive: SR leukemia 24.2% | RPMI-8226 leukemia 62% | OVCAR-8 ovarian 83% | OVCAR-5 ovarian 98% | OVCAR-4 ovarian 64.8% | SK-OV-3 ovarian 102% | IGROV1 ovarian 68.5% | OVCAR-3 ovarian 19.8% | HS 578T breast 46.1% | NCI/ADR-RES ovarian 94.5%

COc1ccc(C2CC(c3ccc4c(c3)OCO4)=Nc3c(N)ncnc3N2)cc1 (stereo not given)
inactive: SR leukemia 86.4% | RPMI-8226 leukemia 55.7% | OVCAR-8 ovarian 103% | OVCAR-5 ovarian 82.9% | OVCAR-4 ovarian 102% | SK-OV-3 ovarian 103% | IGROV1 ovarian 104% | OVCAR-3 ovarian 151% | HS 578T breast 103% | NCI/ADR-RES ovarian 92.3%

Cc1ccc(/C=C(\C#N)C(=O)Nc2ncc(Cc3cc(Cl)ccc3Cl)s2)o1
active: OVCAR-4 ovarian 1.2%
inactive: SR leukemia 90.1% | RPMI-8226 leukemia 49.3% | OVCAR-8 ovarian 49.8% | OVCAR-5 ovarian 69.6% | SK-OV-3 ovarian 62% | IGROV1 ovarian 71.7% | OVCAR-3 ovarian 75.4% | HS 578T breast 13% | NCI/ADR-RES ovarian 52.5%

CCCCCCOC(=O)CC1=C(C)/C(=C/c2[nH]c(-c3ccc[nH]3)cc2OC)N=C1C
active: SR leukemia -44.5% | RPMI-8226 leukemia -52.3% | OVCAR-8 ovarian -55.1% | OVCAR-5 ovarian -9.61% | OVCAR-4 ovarian -29.2% | SK-OV-3 ovarian -34.5% | IGROV1 ovarian -8.74% | OVCAR-3 ovarian -93.9% | HS 578T breast -27% | NCI/ADR-RES ovarian -49.4%

Nc1c(C(=O)Nc2cccc3ncccc23)sc2nc3c(cc12)C(=O)CCC3
active: HS 578T breast 5.47%
inactive: SR leukemia 41.4% | RPMI-8226 leukemia 59.6% | OVCAR-8 ovarian 78.9% | OVCAR-5 ovarian 69.8% | OVCAR-4 ovarian 71.1% | SK-OV-3 ovarian 21.3% | IGROV1 ovarian 59% | OVCAR-3 ovarian 37.4% | NCI/ADR-RES ovarian 72.8%

NS(=O)(=O)c1ccc(N/C=C/C(=O)c2cc3ccccc3oc2=O)cc1
inactive: SR leukemia 78.1% | RPMI-8226 leukemia 98.4% | OVCAR-8 ovarian 104% | OVCAR-5 ovarian 106% | OVCAR-4 ovarian 87.5% | SK-OV-3 ovarian 83.4% | IGROV1 ovarian 91.5% | HS 578T breast 92.4% | NCI/ADR-RES ovarian 97.8%

COc1ccc(/C(C)=C(\c2ccc(Cl)cc2)c2ccc(OCCN3CCCC3)cc2)cc1
inactive: OVCAR-8 ovarian 51.6% | OVCAR-5 ovarian 64.7% | OVCAR-4 ovarian 63.5% | SK-OV-3 ovarian 82.9% | IGROV1 ovarian 48.9% | HS 578T breast 51.5% | NCI/ADR-RES ovarian 70.6%
active: SR leukemia -21.6% | RPMI-8226 leukemia -20.3%

O=C1/C=C/[C@@H](O)[C@@H]2C[C@@H](O)C[C@H]2/C=C/CCC[C@H](CCOCc2ccccc2)O1
inactive: RPMI-8226 leukemia 11.5% | OVCAR-4 ovarian 25.8% | SK-OV-3 ovarian 31.3% | IGROV1 ovarian 15.1% | HS 578T breast 23.8%
active: SR leukemia -7.43% | OVCAR-8 ovarian 9.04% | OVCAR-5 ovarian 8.12% | NCI/ADR-RES ovarian 6.93%

O=C(Nc1ccc(F)cc1)Nc1ccccc1CNc1nc(Nc2ccc(OCCN3CCCC3)cc2)ncc1Cl
inactive: OVCAR-8 ovarian 23.1% | OVCAR-5 ovarian 16.9% | SK-OV-3 ovarian 92.8% | IGROV1 ovarian 56.2% | HS 578T breast 74.3% | NCI/ADR-RES ovarian 44.5%
active: SR leukemia 2.14% | RPMI-8226 leukemia -4.89% | OVCAR-4 ovarian -7.62% | OVCAR-3 ovarian -43.1%

CC1(C)OC(=O)C(=Cc2cccc(Br)c2)C(=O)O1
inactive: SR leukemia 99.7% | RPMI-8226 leukemia 97.4% | OVCAR-8 ovarian 98.4% | OVCAR-5 ovarian 117% | OVCAR-4 ovarian 114% | SK-OV-3 ovarian 109% | IGROV1 ovarian 102% | OVCAR-3 ovarian 107% | HS 578T breast 90.8% | NCI/ADR-RES ovarian 107%

CC(C)C[C@@H](C(=O)N[C@H](C(=O)OC1CCCC1)c1ccccc1)[C@H](O)C(=O)NO
inactive: SR leukemia 51.1% | RPMI-8226 leukemia 29% | OVCAR-8 ovarian 52.7% | OVCAR-5 ovarian 59.8% | OVCAR-4 ovarian 53% | SK-OV-3 ovarian 67.5% | IGROV1 ovarian 73.4% | HS 578T breast 74.6% | NCI/ADR-RES ovarian 101%

CCN(CC)CCNC(=O)c1ccc(-c2nc3ccc4[nH]ncc4c3c3c2CCCC3)cc1
active: SR leukemia 6.02%
inactive: RPMI-8226 leukemia 52.1% | OVCAR-8 ovarian 59% | OVCAR-5 ovarian 87.3% | OVCAR-4 ovarian 76.1% | SK-OV-3 ovarian 44.1% | IGROV1 ovarian 35.3% | OVCAR-3 ovarian 78.4% | HS 578T breast 41.6% | NCI/ADR-RES ovarian 70.9%

CC(C)(C)C(=O)/C=C/c1ccc([N+](=O)[O-])cc1
active: SR leukemia 8.57%
inactive: RPMI-8226 leukemia 23.5% | OVCAR-8 ovarian 76.8% | OVCAR-5 ovarian 108% | OVCAR-4 ovarian 91.5% | SK-OV-3 ovarian 98.7% | IGROV1 ovarian 96% | OVCAR-3 ovarian 84.9% | HS 578T breast 90.2% | NCI/ADR-RES ovarian 60.2%

COc1ccc(Cc2nnc(Nc3nc4ccccc4s3)s2)cc1
inactive: SR leukemia 60.6% | RPMI-8226 leukemia 107% | OVCAR-8 ovarian 103% | OVCAR-5 ovarian 89.1% | OVCAR-4 ovarian 105% | SK-OV-3 ovarian 115% | IGROV1 ovarian 94% | HS 578T breast 94.6% | NCI/ADR-RES ovarian 95.7%

O=C1c2cc3c(cc2-c2c1c1ccc(Cl)cc1c(=O)n2C[C@H](O)CO)OCO3
inactive: HS 578T breast 26.2%
active: SR leukemia -2.7% | RPMI-8226 leukemia -11.9% | OVCAR-8 ovarian 3.37% | OVCAR-5 ovarian -7.3% | OVCAR-4 ovarian 4.86% | SK-OV-3 ovarian -2% | IGROV1 ovarian 8% | OVCAR-3 ovarian -17.3% | NCI/ADR-RES ovarian 3.2%

Cc1nc2sc(C(=O)Nc3cccc(Cl)c3)c(N)c2cc1C(O)c1ccccc1 (stereo not given)
active: SR leukemia 8.06% | OVCAR-3 ovarian 6.3% | NCI/ADR-RES ovarian 5.21%
inactive: RPMI-8226 leukemia 11.3% | OVCAR-8 ovarian 19% | OVCAR-5 ovarian 41.4% | OVCAR-4 ovarian 71.6% | SK-OV-3 ovarian 40.6% | IGROV1 ovarian 28.7% | HS 578T breast 19%

COc1ccc(C/C(C)=C(\c2ccc(O)cc2)c2ccc(OCCN3CCCC3)cc2)cc1
inactive: SR leukemia 82.4% | RPMI-8226 leukemia 105% | OVCAR-8 ovarian 103% | OVCAR-5 ovarian 99.1% | OVCAR-4 ovarian 104% | SK-OV-3 ovarian 100% | IGROV1 ovarian 103% | OVCAR-3 ovarian 108% | HS 578T breast 101% | NCI/ADR-RES ovarian 104%

CCCCc1oc2ccccc2c1C(=O)c1ccc(O)cc1
inactive: SR leukemia 31% | RPMI-8226 leukemia 42.5% | OVCAR-8 ovarian 82.2% | OVCAR-5 ovarian 84.3% | OVCAR-4 ovarian 68.2% | SK-OV-3 ovarian 94.4% | IGROV1 ovarian 79.6% | OVCAR-3 ovarian 94.3% | HS 578T breast 83.2% | NCI/ADR-RES ovarian 76.1%

Cc1c2cnccc2c(C)c2c1c1cc(C3OCCCO3)ccc1n2C
active: SR leukemia 4.22% | RPMI-8226 leukemia -21.6% | OVCAR-8 ovarian 6.68% | OVCAR-5 ovarian -3.71% | OVCAR-4 ovarian -2.47% | SK-OV-3 ovarian -6.97% | IGROV1 ovarian 2% | OVCAR-3 ovarian 0.203% | HS 578T breast -3.27% | NCI/ADR-RES ovarian -9.92%

CCOc1ccc(NC(=O)c2cc(OC)c(OC)c(OC)c2)cc1
inactive: SR leukemia 24.7% | RPMI-8226 leukemia 27% | OVCAR-8 ovarian 49.5% | OVCAR-5 ovarian 94% | OVCAR-4 ovarian 65% | SK-OV-3 ovarian 40.6% | IGROV1 ovarian 53.1% | HS 578T breast 26.8% | NCI/ADR-RES ovarian 11.5%

CC(C)CN1CC(C(=O)Nc2ccc3c(c2)-c2ccccc2C3)CC1=O (stereo not given)
inactive: SR leukemia 63.4% [50 µM] | RPMI-8226 leukemia 55% [50 µM] | OVCAR-8 ovarian 48.5% [50 µM] | OVCAR-5 ovarian 69.8% [50 µM] | OVCAR-4 ovarian 71.2% [50 µM] | SK-OV-3 ovarian 74.6% [50 µM] | IGROV1 ovarian 67.9% [50 µM] | HS 578T breast 28.8% [50 µM] | NCI/ADR-RES ovarian 67.7% [50 µM]

C=C1C(=O)O[C@H]2[C@H]1CC/C(COC(=O)c1cc3cc(F)ccc3[nH]1)=C\CC[C@@]1(C)O[C@@H]21
active: SR leukemia -5.71% | RPMI-8226 leukemia -33.3% | OVCAR-8 ovarian -42% | OVCAR-5 ovarian -74.2% | OVCAR-4 ovarian -68.2% | IGROV1 ovarian -72.1% | HS 578T breast -14.2% | NCI/ADR-RES ovarian -20.2%
inactive: SK-OV-3 ovarian 26.7%

C/C(=N\Nc1nc(C)cs1)c1cc2ccccc2o1
inactive: SR leukemia 109% | RPMI-8226 leukemia 88.5% | OVCAR-8 ovarian 93.3% | OVCAR-5 ovarian 103% | OVCAR-4 ovarian 94.2% | SK-OV-3 ovarian 105% | IGROV1 ovarian 75.8% | HS 578T breast 88.8% | NCI/ADR-RES ovarian 102%

Cc1cc(C(=O)Nc2cc(Nc3ncccc3-c3ncnc4nc[nH]c34)ccc2F)cc(C(F)(F)F)c1
inactive: SR leukemia 51.3% | RPMI-8226 leukemia 53.8% | OVCAR-8 ovarian 57.2% | OVCAR-5 ovarian 33.3% | OVCAR-4 ovarian 47.7% | SK-OV-3 ovarian 87.2% | IGROV1 ovarian 103% | OVCAR-3 ovarian 68% | HS 578T breast 38.1% | NCI/ADR-RES ovarian 52.1%

O=C1Nc2ccccc2C2c3cccn3-c3ccccc3N12 (stereo not given)
inactive: SR leukemia 49.5% | RPMI-8226 leukemia 82.6% | OVCAR-8 ovarian 86.9% | OVCAR-5 ovarian 96.6% | OVCAR-4 ovarian 84.2% | SK-OV-3 ovarian 84.6% | IGROV1 ovarian 74.1% | OVCAR-3 ovarian 74.1% | HS 578T breast 78.3% | NCI/ADR-RES ovarian 42.7%

COc1cc(N2C(=O)[C@H](c3ccccc3)C2c2ccc(SC)cc2)cc(OC)c1OC (stereo not given in full)
active: SR leukemia -5.24% | RPMI-8226 leukemia -9.2% | OVCAR-8 ovarian 4.09% | SK-OV-3 ovarian 8.14% | OVCAR-3 ovarian 8.73% | NCI/ADR-RES ovarian 9.89%
inactive: OVCAR-5 ovarian 56.8% | OVCAR-4 ovarian 48.6% | IGROV1 ovarian 13.7% | HS 578T breast 20.6%

OC(c1ccccc1)(c1ccccc1)c1ccccc1-c1ccccc1
inactive: SR leukemia 95.2% | RPMI-8226 leukemia 82.9% | OVCAR-8 ovarian 96.7% | OVCAR-5 ovarian 94.7% | OVCAR-4 ovarian 80.4% | SK-OV-3 ovarian 86.6% | IGROV1 ovarian 91.2% | HS 578T breast 94.2% | NCI/ADR-RES ovarian 85.5%

C=C(CO)[C@@H]1CC[C@]2(COC3CCCCO3)CC[C@]3(C)[C@H](CC[C@@H]4[C@@]5(C)C=C(C=O)C(=O)C(C)(C)[C@@H]5CC[C@]43C)[C@@H]12 (stereo not given in full)
active: SR leukemia -49.9% | RPMI-8226 leukemia -35% | OVCAR-8 ovarian -69% | OVCAR-5 ovarian -75.5% | OVCAR-4 ovarian -63.8% | SK-OV-3 ovarian -95.8% | IGROV1 ovarian -78.8% | OVCAR-3 ovarian -68.8% | HS 578T breast -52.3% | NCI/ADR-RES ovarian -37.5%
